In PubChem BioAssay (Tox21) one finds Potency and outcome data, which are given here for 28 compounds.

Test [1] has as its target Cytochrome P450 2D6 (Homo sapiens) (UniProt P10635). Put plainly: Cytochrome P450 Family 2 Subfamily D Member 6 (CYP2D6) small molecule antagonists: luciferase reporter qHTS assay (AID 1671196). Also: nearly all actives have a fitted effect of over 50% in size. Also: potency is read from the fitted curve at half-maximal effect. An outline of the steps:
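CYP2D6 activity was followed as luminescence from its luciferin product after a 1 h NADPH-driven reaction at room temperature. Enzyme-substrate mix and compound were pre-incubated for 10 min, and the signal was read 20 min after adding detection reagent.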

For test [2], the target named is Cytochrome P450 2C19 (Homo sapiens) (UniProt P33261). Put plainly: Cytochrome P450 Family 2 Subfamily C Member 19 (CYP2C19) small molecule antagonists: luciferase reporter qHTS assay (AID 1671197). Also: nearly all actives have a fitted effect of over 65% in size. Also: potency is read from the fitted curve at half-maximal effect. An outline of the steps:
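Luminescent readout of CYP2C19 activity: luciferin product detected 20 min after adding detection reagent. Before that, compound and enzyme-substrate mix preincubated 10 min at room temperature; NADPH-regenerating system started a 1 h, 37C reaction. Ketoconazole as positive control.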

Test [3] addresses Cytochrome P450 2C9 (Homo sapiens) (UniProt P11712). Put plainly: Cytochrome P450 Family 2 Subfamily C Member 9 (CYP2C9) small molecule antagonists: luciferase reporter qHTS assay (AID 1671198). Also: nearly all actives have a fitted effect of over 50% in size. Also: potency is read from the fitted curve at half-maximal effect. The method in brief: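 P450-Glo proluciferin substrate with CYP2C9 enzyme; 10 min RT preincubation, then NADPH regeneration 1 h at 37C; luciferin detection reagent 20 min RT, luminescence in relative luminescence units.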
On the technique in general: Reporter assays use an easily measured gene product as a stand-in for the process of interest.

Test [4] deals with Cytochrome P450 1A2 (Homo sapiens) (UniProt P05177). In words: Cytochrome P450 Family 1 Subfamily A Member 2 (CYP1A2) small molecule antagonists: luciferase reporter qHTS assay (AID 1671199). Also: nearly all actives have a fitted effect of over 50% in size. Also: potency is read from the fitted curve at half-maximal effect. An outline of the steps:
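Luminescence from luciferin formed by CYP1A2 from a proluciferin substrate, read 20 min after detection reagent. Compound was pre-incubated 10 min with enzyme-substrate, and reaction started with NADPH regeneration solution for 1 h at room temperature; furafylline control.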

For test [5], the target named is Voltage-gated inwardly rectifying potassium channel KCNH2 (Homo sapiens) (UniProt Q12809). In words: Human Ether-a-go-go-Related Gene (hERG) channel small molecule antagonists: fluorescence cell-based qHTS assay (AID 1671200).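 Also: hERG-expressing U2OS cells given a thallium stimulus after FluxOR II dye loading; series mostly up to about 77 µM; nearly all actives have a fitted effect of over 50% in size.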 An outline of the steps:
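First, 1000 cells per well are seeded and cultured overnight at 37 C. Next, FluxOR II dye is loaded for 1 h at room temperature, protected from light. After 10 more minutes, stimulus is added and fluorescence is read.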

Test [6] concerns the target Cytochrome P450 3A4 (Homo sapiens) (UniProt P08684). Put plainly: Cytochrome P450 Family 3 Subfamily A Member 4 (CYP3A4) small molecule antagonists: luciferase reporter qHTS assay (AID 1671201). An outline of the steps:
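Enzyme and proluciferin substrate are mixed with test chemicals for 10 min, then NADPH regeneration system drives turnover for 1 h at room temperature. A detection reagent halts the reaction; luminescence after 20 min gives relative activity.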

Molecules are shown by their SMILES. Several values for one entry are separate records, joined by “and”; a condition that tells them apart may be missing. Equal entries are not always repeated. Inconclusive results are not listed. The source holds several records for some structures; these can differ, active in one and inactive in another. Activity calls are given as the source filed them. Calls follow the shape of the dose curve; as a rule, active = well fitted curve in the direction sought with a large enough effect in the repeat runs; inconclusive = weak or mixed curves; inactive = no such curve, though single readings can be large; an effect the other way counts as inactive or inconclusive.

Voltage-gated inwardly rectifying potassium channel KCNH2 (Homo sapiens), sequence (Q12809 whole entry, looked up): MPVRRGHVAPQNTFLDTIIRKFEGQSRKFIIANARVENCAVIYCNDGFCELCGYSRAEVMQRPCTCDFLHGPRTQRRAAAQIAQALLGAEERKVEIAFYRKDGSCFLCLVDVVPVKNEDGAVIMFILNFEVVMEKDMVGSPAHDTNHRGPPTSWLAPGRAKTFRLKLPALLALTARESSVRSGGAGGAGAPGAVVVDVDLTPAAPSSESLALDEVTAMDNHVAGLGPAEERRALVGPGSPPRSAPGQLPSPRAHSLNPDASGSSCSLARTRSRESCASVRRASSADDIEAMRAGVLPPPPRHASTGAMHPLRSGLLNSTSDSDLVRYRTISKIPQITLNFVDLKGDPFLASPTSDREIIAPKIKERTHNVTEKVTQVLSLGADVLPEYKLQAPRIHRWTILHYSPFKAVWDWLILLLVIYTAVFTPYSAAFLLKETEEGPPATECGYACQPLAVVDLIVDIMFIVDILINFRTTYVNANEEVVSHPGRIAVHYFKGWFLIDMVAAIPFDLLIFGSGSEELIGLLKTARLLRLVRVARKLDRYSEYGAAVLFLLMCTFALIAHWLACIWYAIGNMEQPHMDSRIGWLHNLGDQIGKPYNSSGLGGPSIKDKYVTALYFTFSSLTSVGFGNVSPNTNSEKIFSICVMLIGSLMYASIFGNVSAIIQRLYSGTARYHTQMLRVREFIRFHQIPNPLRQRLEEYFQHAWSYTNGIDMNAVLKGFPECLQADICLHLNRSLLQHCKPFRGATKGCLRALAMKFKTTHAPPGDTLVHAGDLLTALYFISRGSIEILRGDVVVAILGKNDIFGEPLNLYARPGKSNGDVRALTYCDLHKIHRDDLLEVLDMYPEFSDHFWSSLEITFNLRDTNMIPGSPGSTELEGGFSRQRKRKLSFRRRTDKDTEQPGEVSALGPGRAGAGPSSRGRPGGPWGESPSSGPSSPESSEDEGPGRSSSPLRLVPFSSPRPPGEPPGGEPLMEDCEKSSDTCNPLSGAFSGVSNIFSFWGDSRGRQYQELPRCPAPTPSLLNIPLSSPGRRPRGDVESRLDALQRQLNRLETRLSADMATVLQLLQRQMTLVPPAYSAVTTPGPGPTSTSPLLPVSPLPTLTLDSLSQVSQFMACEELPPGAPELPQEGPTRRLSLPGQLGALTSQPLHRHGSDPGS
Cytochrome P450 1A2 (Homo sapiens), sequence (P05177 whole entry, looked up): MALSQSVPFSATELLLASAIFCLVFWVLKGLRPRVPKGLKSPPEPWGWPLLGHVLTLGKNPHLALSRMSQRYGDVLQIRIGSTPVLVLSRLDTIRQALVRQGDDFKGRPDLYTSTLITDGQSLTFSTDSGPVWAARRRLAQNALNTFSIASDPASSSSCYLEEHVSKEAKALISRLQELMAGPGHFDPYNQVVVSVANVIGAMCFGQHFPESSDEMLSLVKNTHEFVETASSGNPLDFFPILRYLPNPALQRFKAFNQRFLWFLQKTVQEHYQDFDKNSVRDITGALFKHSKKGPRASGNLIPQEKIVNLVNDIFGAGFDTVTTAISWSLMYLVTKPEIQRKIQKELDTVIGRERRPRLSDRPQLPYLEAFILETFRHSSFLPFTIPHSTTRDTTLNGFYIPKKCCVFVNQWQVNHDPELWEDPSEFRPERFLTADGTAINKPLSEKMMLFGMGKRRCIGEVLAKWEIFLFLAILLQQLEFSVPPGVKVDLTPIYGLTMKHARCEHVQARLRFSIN
Cytochrome P450 3A4 (Homo sapiens), sequence (P08684 whole entry, looked up): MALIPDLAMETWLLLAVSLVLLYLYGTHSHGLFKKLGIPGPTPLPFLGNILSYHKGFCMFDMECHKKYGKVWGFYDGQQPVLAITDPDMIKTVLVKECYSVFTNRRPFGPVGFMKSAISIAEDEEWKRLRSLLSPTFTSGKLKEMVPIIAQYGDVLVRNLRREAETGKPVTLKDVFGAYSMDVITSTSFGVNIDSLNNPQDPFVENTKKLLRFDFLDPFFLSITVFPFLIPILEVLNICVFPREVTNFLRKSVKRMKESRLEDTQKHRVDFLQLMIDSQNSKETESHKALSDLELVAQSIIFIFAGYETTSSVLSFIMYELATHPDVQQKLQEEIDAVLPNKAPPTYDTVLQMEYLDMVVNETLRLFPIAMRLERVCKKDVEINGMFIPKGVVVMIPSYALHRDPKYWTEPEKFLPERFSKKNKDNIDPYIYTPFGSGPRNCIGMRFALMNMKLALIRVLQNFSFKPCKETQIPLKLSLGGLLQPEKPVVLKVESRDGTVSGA
Cytochrome P450 2C9 (Homo sapiens), sequence (P11712 whole entry, looked up): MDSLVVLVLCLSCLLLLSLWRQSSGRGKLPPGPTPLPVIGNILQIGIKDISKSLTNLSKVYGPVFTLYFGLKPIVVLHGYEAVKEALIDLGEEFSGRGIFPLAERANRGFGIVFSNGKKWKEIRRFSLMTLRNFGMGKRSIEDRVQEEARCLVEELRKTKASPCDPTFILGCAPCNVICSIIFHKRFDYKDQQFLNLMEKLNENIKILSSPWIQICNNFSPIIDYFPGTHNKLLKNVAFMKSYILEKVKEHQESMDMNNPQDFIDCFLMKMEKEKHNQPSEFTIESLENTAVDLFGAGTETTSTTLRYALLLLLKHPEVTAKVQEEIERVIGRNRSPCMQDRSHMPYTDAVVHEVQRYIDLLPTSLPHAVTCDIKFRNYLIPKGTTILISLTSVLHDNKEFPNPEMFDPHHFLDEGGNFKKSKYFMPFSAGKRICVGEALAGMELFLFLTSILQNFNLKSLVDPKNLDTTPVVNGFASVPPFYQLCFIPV
Cytochrome P450 2C19 (Homo sapiens), sequence (P33261 whole entry, looked up): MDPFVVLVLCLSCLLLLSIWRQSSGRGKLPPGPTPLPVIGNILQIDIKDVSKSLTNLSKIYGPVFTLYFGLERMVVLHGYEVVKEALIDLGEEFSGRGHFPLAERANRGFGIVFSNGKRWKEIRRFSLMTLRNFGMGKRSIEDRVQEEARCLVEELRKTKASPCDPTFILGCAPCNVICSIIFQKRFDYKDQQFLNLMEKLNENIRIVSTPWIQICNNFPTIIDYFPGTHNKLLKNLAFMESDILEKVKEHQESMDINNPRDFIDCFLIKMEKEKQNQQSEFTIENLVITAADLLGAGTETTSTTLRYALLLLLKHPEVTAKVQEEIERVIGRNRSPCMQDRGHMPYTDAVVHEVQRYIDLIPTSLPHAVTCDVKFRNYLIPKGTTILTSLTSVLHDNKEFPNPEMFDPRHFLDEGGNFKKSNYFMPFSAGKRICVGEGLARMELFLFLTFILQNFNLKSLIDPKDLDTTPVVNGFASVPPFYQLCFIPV
Cytochrome P450 2D6 (Homo sapiens), sequence (P10635 whole entry, looked up): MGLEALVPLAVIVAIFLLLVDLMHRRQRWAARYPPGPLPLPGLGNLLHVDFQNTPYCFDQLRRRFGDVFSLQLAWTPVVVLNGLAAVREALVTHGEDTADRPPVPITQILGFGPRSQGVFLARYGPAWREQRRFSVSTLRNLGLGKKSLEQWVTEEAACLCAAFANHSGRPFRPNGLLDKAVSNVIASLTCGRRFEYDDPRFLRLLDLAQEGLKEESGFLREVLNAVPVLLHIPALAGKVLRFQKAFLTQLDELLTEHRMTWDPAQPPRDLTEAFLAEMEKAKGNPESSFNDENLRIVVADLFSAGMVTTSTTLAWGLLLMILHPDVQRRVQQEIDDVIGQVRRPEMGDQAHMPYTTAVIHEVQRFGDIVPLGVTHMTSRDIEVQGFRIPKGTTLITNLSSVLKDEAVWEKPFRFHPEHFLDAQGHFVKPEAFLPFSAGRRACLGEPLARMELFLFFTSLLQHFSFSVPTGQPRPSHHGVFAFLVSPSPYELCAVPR

Turning to `OCCc1ccccc1`, the Potency result in test [1], in test [2], in test [3], in test [4] and in test [6] was “inactive” each time. The result in test [5] was inactive.

As for `NC(=O)c1ccccc1O`, the Potency entry in test [1], in test [3], in test [4] and in test [6] was “inactive” throughout. Moreover, in test [5], the compound was classed as inactive.

In the case of `Cc1noc(NS(=O)(=O)c2ccc(N)cc2)c1C`, the Potency entry in test [1], in test [3], in test [4] and in test [6] was “inactive” each time. Also, the result in test [5] was inactive.

Take `Cc1ccc(C)c(OCCCC(C)(C)C(=O)O)c1`: the Potency entry in test [1] and in test [6] was “inactive” throughout. Further, the Potency in test [2] was 50.6 µM (active) and 56.4 µM (active) and inactive; in test [3], 31.9 µM (active) and 35.6 µM (active) and 17.4 µM (active); in test [4] it was 71 µM (active) and inactive. The call in test [5] was inactive.

With `O=C(O)c1[nH]n(-c2ccc(S(=O)(=O)O)cc2)c(=O)c1N=Nc1ccc(S(=O)(=O)O)cc1`, the Potency result in test [1], in test [4] and in test [6] was “inactive” throughout. Moreover, in test [3], the Potency entry was “inactive and 18.7 µM (active)”. Further, the compound was called inactive in test [5].

Regarding `O=S(=O)(O)c1ccc2cc(O)ccc2c1`, the Potency result in test [1], in test [3] and in test [6] was “inactive” each time. Besides, the Potency result was “inactive and 71.6 µM (active) and 79.6 µM (active)” in test [2]; “inactive and 39.9 µM (active)” in test [4]. In test [5], the outcome was inactive.

For `NC(=O)NC1NC(=O)NC1=O` (configuration not stated), in test [1], the Potency is 35.2 µM (active) and inactive. The Potency result in test [2] and in test [3] was “inactive” throughout. Further, the compound was called inactive in test [5].

With `O=C(O)C(=O)O`, the Potency entry in test [1], in test [3], in test [4] and in test [6] was “inactive” each time. The call in test [5] was inactive.

For the compound `CC(O)CN(CCN(CC(C)O)CC(C)O)CC(C)O` (configuration not stated), the Potency in test [1] was 36.2 µM (active). In addition, the Potency result in test [2], in test [3], in test [4] and in test [6] was “inactive” in each case. Further, in test [5], the outcome was inactive.

Turning to `O=c1cc[nH]c(=S)[nH]1`, the Potency entry in test [1] and in test [6] was “inactive” in each case. For the same compound, the Potency was 28.5 µM (active) and inactive in test [2]; 40.2 µM (active) and inactive in test [3]; 71.5 µM (active) and 36.7 µM (active) and 24.5 µM (active) in test [4]. Also, the result in test [5] was inactive.

For `NC(N)=NC(=O)c1nc(Cl)c(N)nc1N`, the Potency result in test [1], in test [2], in test [3], in test [4] and in test [6] was “inactive” throughout. The outcome in test [5] was inactive.

Take `C/C=C/c1ccc(OC)cc1`: in test [1], the Potency result is “inactive”. Moreover, the Potency entry is “inactive and 21.9 µM (active)” in test [2]; “inactive and 13.8 µM (active)” in test [3]; “inactive and 17.4 µM (active)” in test [4]. Further, the compound was classed as inactive in test [5].

As to `C1N2CN3CN1CN(C2)C3`, the Potency result in test [1], in test [2], in test [3] and in test [6] was “inactive” each time. In addition, in test [4], the Potency result is “inactive and 15.5 µM (active)”. Also, the compound was classed as inactive in test [5].

As to `CCCN(CCC)S(=O)(=O)c1ccc(C(=O)O)cc1`, the Potency entry in test [1], in test [2], in test [3] and in test [4] was “inactive” in each case. For the same compound, the compound was called inactive in test [5].

For the compound `CCCCOC(=O)CC(CC(=O)OCCCC)(OC(C)=O)C(=O)OCCCC`, the Potency result in test [1] was “inactive”. In addition, the Potency in test [3] was 2.75 µM (active) and 2.86 µM (active) and 2.52 µM (active).

For the compound `O=C(C1CCCCC1)N1CC(=O)N2CCc3ccccc3C2C1` (configuration not stated), the Potency entry in test [1] and in test [3] was “inactive” in each case. Further, in test [4], the Potency is 31.7 µM (active) and 28.3 µM (active) and 17.4 µM (active). The outcome in test [5] was inactive.

In the case of `O=C(O)c1cccnc1`, in test [5], the compound was classed as inactive.

For `Cn1c(=O)c2[nH]cnc2n(C)c1=O`, the Potency entry in test [1], in test [4] and in test [6] was “inactive” in each case.

For `CCOc1ccc(NC(=O)CC(C)O)cc1` (configuration not stated), the Potency in test [1] is 32.1 µM (active) and inactive. Also, the Potency result in test [3] and in test [6] was “inactive” in each case. Besides, in test [5], the outcome was inactive.

On to `O=C(O)c1cccc([N+](=O)[O-])c1`, for which the Potency entry in test [1], in test [3], in test [4] and in test [6] was “inactive” throughout. In addition, the call in test [5] was inactive.

As to `O=S(=O)(O)NC1CCCCC1`, in test [5], the outcome was inactive.

On to `O=C(O)CS`, for which the Potency entry in test [1], in test [3], in test [4] and in test [6] was “inactive” throughout. Further, the outcome in test [5] was inactive.

In the case of `Oc1ccc(/C=C/c2cc(O)cc(O)c2)cc1`, the call in test [5] was inactive.

With `COc1ccc2[nH]cc(CCNC(C)=O)c2c1`, the Potency in test [3] was 32.2 µM (active) and 35.6 µM (active). For the same compound, in test [5], the call was inactive. Moreover, the Potency result in test [6] was “inactive”.

As to `c1ccc2[nH]ccc2c1`, the Potency entry in test [1] and in test [6] was “inactive” in each case. Besides, the Potency in test [3] is 35 µM (active) and inactive; in test [4], 35 µM (active) and 35.6 µM (active) and 17.4 µM (active). Also, the result in test [5] was inactive.

`O=C(O)c1cc(N=Nc2ccc(S(=O)(=O)Nc3ccccn3)cc2)ccc1O`: the Potency entry in test [1], in test [4] and in test [6] was “inactive” throughout. For the same compound, in test [3], the Potency was 14.2 µM (active) and 17.8 µM (active) and 8.71 µM (active). For the same compound, the outcome in test [5] was inactive.

On to `Cc1cc(=O)n(-c2ccccc2)n1C`, for which the Potency entry in test [1], in test [4] and in test [6] was “inactive” each time. In test [5], the compound was classed as inactive.

Regarding `Cn1cc[nH]c1=S`, the Potency entry in test [1] was “inactive”. Besides, the Potency entry in test [3] was “inactive and 71 µM (active)”. In addition, the compound was called inactive in test [5].
